T cruzi growth-1 = T. cruzi intracellular proliferation inhibitors, primary screen, cell-based, beta-gal Tulahuen parasites, NIH3T3 host, luminescence. AID 624255, 2012. T. cruzi beta-gal in NIH3T3, GalScreen luminescence, 90 h. inhibition, % at 8.34 µM. 5.9% of 77,000 active;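 active = mean inhibition above about 93%, with at least 55% of replicates each passing it, limit read from the data, passing the limit was not always enough; inconclusive = only one of those two conditions holds; inactive = neither condition holds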
C diff HTS = C. difficile growth inhibitors, primary screen, HTS. Clostridium difficile clinical isolate growth, OD600, 24 h; stronger effect = lower value. growth activity, negative = inhibition, % at 16 µg/mL (by protocol). 0.25% of 86,000 active;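 active = mean growth activity at or below -80% and every replicate also at or below -80%; inconclusive = mean at or below -80% but some replicate above -80%; inactive = mean growth activity above -80%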
Pf Dd2 inh = P. falciparum Dd2 growth inhibitors, primary screen, SYBR Green fluorescence, single dose replicates | 72 h; stronger effect = lower value | activity change, % at 10 µM | 2.3% of 94,000 active; in the data active = activity change below about -80%; inconclusive = no clear call, values can overlap the other calls
T cruzi growth-2 = T. cruzi intracellular proliferation inhibitors, confirmation, cell-based, NIH3T3 host, beta-gal parasite, luminescence, cherry-pick; shares compounds with T cruzi growth-1; T. cruzi beta-gal in NIH3T3, GalScreen luminescence, 90 h; inhibition, % at 8.35 µM; 72% of 5,600 active;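 active = mean replicate inhibition above about 95% and at least 55% of replicates individually reaching it, limit read from the data; inconclusive = only one of the two criteria is met; inactive = neither criterion is met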
T cruzi growth-3 = inhibitors of intracellular T. cruzi replication, confirmation, NIH3T3 host cells, beta-gal parasites, cherry-pick, set 2; 21% of 5,600 active; shares compounds with T cruzi growth-1; AID 651740, 2012; T. cruzi beta-gal in NIH3T3, GalScreen luminescence, 90 h; inhibition, % at 2.09 µM;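 active = mean inhibition above about 95%, with at least 55% of replicates also reaching it, limit read from the data; inconclusive = meets just one of the two conditions; inactive = meets neither condition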
3T3 cytotox = cytotoxicity in mouse NIH/3T3 fibroblasts, confirmation, cytotoxicity control for T. cruzi proliferation inhibitor project, cell-based, cherry-pick, single point | shares compounds with T cruzi growth-1 | NIH/3T3 viability, CellTiter-Glo ATP luminescence, 90 h | 14% of 5,600 active | AID 651742, 2012 | cytotoxicity (signal decrease), % at 8.35 µM;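 active = mean signal decrease across replicates above about 35% based on untreated-well scatter, with enough replicates individually passing, limit read from the data; inconclusive = no rule stated though some were filed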
3T3 cytotox 2 = NIH/3T3 fibroblast cytotoxicity, confirmation, cytotoxicity control, cell-based, cherry-pick, single point, set 2; 56% of 5,600 active; shares compounds with T cruzi growth-1; NIH/3T3 viability, CellTiter-Glo ATP luminescence, 90 h; inhibition, % at 24.9 µM;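 active = mean loss of cell viability signal at or above a set limit, and enough replicates individually reaching it; inconclusive = meets only the mean limit or only the replicate share; inactive = meets neither condition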
Hits are given with their value; i = inactive; ? = inconclusive; nt = no result shown. In the library only some 6.8% were active in any assay of this set; here they are far more common.

SMILES | T cruzi growth-1 | C diff HTS | Pf Dd2 inh | T cruzi growth-2 | T cruzi growth-3 | 3T3 cytotox | 3T3 cytotox 2
CC(C)NC(=O)NCC[C@@H]1CC[C@H](NS(=O)(=O)c2ccccc2)[C@H](CO)O1 | nt | i | i | nt | nt | nt | nt
COc1ccc(S(=O)(=O)N(C)C[C@@H]2OCCCC[C@H](C)Oc3ccc(NS(=O)(=O)c4ccc(C)cc4)cc3C(=O)N([C@H](C)CO)C[C@H]2C)cc1 | i | i | i | nt | nt | nt | nt
COc1cccc(-c2ccc([C@H]3[C@@H](CO)N4CCCCN(C(=O)c5ccc(F)cc5)C[C@H]34)cc2)c1 | 108 | i | i | 108 | i | i | 104
C/C=C/c1ccc([C@@H]2[C@H](CO)N[C@H]2CN(CC)C(=O)c2ccccn2)cc1 | i | i | i | nt | nt | nt | nt
C[C@@H]1CN([C@H](C)CO)S(=O)(=O)c2ccc(C#CC3CCCCC3)cc2O[C@H]1CN(C)Cc1cccnc1 | i | nt | i | nt | nt | nt | nt
C[C@@H]1CN([C@H](C)CO)S(=O)(=O)c2ccc(C#CCN(C)C)cc2O[C@H]1CN(C)Cc1ccc(F)cc1 | 115.5 | i | i | ? | i | 56.9 | 107.4
C[C@@H]1CN([C@H](C)CO)C(=O)c2cccc(NC(=O)Nc3ccc(F)cc3)c2O[C@H]1CN(C)C(=O)Nc1ccccc1 | i | i | i | nt | nt | nt | nt
COc1ccc(S(=O)(=O)N(C)C[C@H]2OCCCC[C@@H](C)Oc3ccc(NC(=O)NC4CCCCC4)cc3C(=O)N([C@@H](C)CO)C[C@@H]2C)cc1 | 95.8 | i | i | i | i | i | i
CC[C@@H](C)[C@@H](CO[C@@H](Cc1ccccc1)C(=O)N[C@@H](CCS(C)(=O)=O)C(=O)OC(C)C)NCC(N)CS (stereo partly specified) | nt | i | nt | nt | nt | nt | nt
C[C@H](CO)N1C[C@H](C)[C@H](CN(C)C(=O)Nc2cccc3ccccc23)Oc2c(NC(=O)c3ccncc3)cccc2C1=O | i | i | i | nt | nt | nt | nt
COc1ccc(C#Cc2ccc([C@H]3[C@@H](CO)N4CCCCN(C(=O)Nc5cccc(F)c5)C[C@@H]34)cc2)cc1 | 112 | i | i | 101 | 109 | i | i
COc1ccccc1CN1C[C@@H]2N[C@H](C1)C2c1ccc(-c2cccc(C#N)c2)cc1 (stereo partly specified) | nt | i | i | nt | nt | nt | nt
C[C@@H]1CN([C@H](C)CO)S(=O)(=O)c2ccc(-c3cncnc3)cc2O[C@H]1CN(C)CC1CC1 | i | nt | i | nt | nt | nt | nt
C[C@H](NC(=O)C[C@@H]1C[C@@H]2c3cc(NS(=O)(=O)c4ccc(F)cc4)ccc3O[C@@H]2[C@H](CO)O1)c1ccccc1 | i | i | i | nt | nt | nt | nt
N#C[C@H]1[C@H](c2ccc(C#CC3CCCCC3)cc2)[C@@H](CO)N1C(=O)c1cccc(F)c1 | i | i | i | nt | nt | nt | nt
CCCC(=O)N1CCC2(CC1)CN(C(=O)Nc1cccc(F)c1)[C@@H](CO)c1c2c2ccc(OC)cc2n1C | nt | i | i | nt | nt | nt | nt
C[C@H]1CCCCO[C@@H](CN(C)C(=O)Nc2ccccc2)[C@@H](C)CN([C@@H](C)CO)C(=O)c2cc(NC(=O)NC3CCCCC3)ccc2O1 | 97.8 | nt | i | ? | i | i | i
N#C[C@@H]1[C@H](c2ccc(C3=CCCC3)cc2)[C@H](CO)N1C(=O)C1CCC1 | 103 | i | i | 110 | i | i | i
O=C(C[C@H]1C=C[C@H](NC(=O)C2CCC2)[C@@H](CO)O1)NCc1ccncc1 | i | i | i | nt | nt | nt | nt
C[C@H](CO)N1C[C@H](C)[C@@H](CN(C)CC2CCOCC2)Oc2cc(C#CC3CC3)ccc2S1(=O)=O | i | i | i | nt | nt | nt | nt

Assay outcomes from PubChem.
